Bioassay records (PubChem)
RGS7-Gao = regulators of human RGS7-Galphao interaction. Multiplexed bead flow cytometry, RGS7-Galphao binding; actives lie on both sides. AID 1439. P09471. 220,000 compounds, 0.35% hits. binding response (% of control), % at 10 µM; in the data active means binding response below about 49% or above about 150%; inconclusive means no clear call, values can overlap the other calls; inactive means in between;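 further: fluorescent Galphao held in activated GDP-AlF4 state binding bead-coupled RGS7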
Target sequence (P09471 whole entry, looked up): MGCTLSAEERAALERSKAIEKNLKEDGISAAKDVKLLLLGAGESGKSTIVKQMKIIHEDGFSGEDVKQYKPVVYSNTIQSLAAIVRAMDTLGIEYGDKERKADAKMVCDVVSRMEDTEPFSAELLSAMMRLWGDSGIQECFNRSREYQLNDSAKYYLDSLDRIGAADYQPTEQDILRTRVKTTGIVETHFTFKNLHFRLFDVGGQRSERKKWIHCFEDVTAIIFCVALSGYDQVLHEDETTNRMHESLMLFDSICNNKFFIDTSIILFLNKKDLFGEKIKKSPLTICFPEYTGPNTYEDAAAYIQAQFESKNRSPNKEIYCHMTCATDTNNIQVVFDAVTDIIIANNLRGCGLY
RGS8-Gao reg = human RGS8-Galphao interaction regulation; response (percent of control binding), % at 10 µM; multiplexed bead flow cytometry, RGS8-Galphao binding; actives lie on both sides; AID 1423; P09471; 220,000 compounds, 0.34% hits; in the data active means response below about 60% or above about 140%; inactive means in between;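 further: Galphao activated as the GDP aluminium fluoride complex binding bead-coupled RGS8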
GSH fluor = compound fluoresces at 488/530 nm on GSH beads. AID 1776. fluorescence (KMESF) at 10 µM. GSH beads flow cytometry, compound fluorescence 488/530 nm; active compounds read high. 190,000 compounds, 0.25% hits; in the data active means fluorescence above about 89;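 further: glutathione beads carrying GST-tagged Bcl family fusion proteins plus one bare bead set; values are compound well signal with DMSO vehicle wells as background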
RGS4-Gao reg = modulates binding of RGS4 to human Galphao. AID 1415. binding response (% of control), % at 10 µM. Multiplexed bead flow cytometry; actives lie on both sides. P09471. 220,000 compounds, 0.33% hits; in the data active means binding response below about 49% or above about 150%; inactive means in between;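 further: fluorescent Galphao activated with aluminum fluoride binding bead-coupled RGS4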
RGS16-Gao = RGS16-Galphao interaction regulator (human). O15492+P09471. bead-based flow cytometry RGS16-Galphao binding, fluorescence; actives lie on both sides. binding response (% of control), % at 10 µM. 220,000 compounds, 0.38% hits;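 further: Galphao activated by GDP with aluminum fluoride before binding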
Avidin bead fluor = compound fluoresces at 488/530 nm on avidin beads; compound fluorescence 488/530 nm, flow cytometry; active compounds read high; fluorescence (KMESF) at 10 µM; 220,000 compounds, 0.38% hits; in the data active means fluorescence above about 47
RGS-Gao = regulators of human RGS4-Galphao interaction; shares compounds with RGS16-Gao; multiplexed bead flow cytometry, RGS–Galpha-o binding; RGS4–Galpha-o binding response, % at 10 µM; 1,600 compounds, 99% hits;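 further: fluorescently labeled Galpha-o bound to GDP with aluminium fluoride binding biotinylated RGS beads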
Target sequence (P09471 whole entry, looked up): as above
Target sequence (P49798 whole entry, looked up): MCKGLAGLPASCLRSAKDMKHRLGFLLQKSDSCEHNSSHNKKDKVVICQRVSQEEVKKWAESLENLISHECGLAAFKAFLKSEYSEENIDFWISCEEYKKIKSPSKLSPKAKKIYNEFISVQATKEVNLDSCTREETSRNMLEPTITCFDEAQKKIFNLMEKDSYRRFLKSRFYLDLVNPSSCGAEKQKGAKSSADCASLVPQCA
Avidin counter = counter-screen: compounds disrupting biotin binding to avidin beads; shares compounds with RGS16-Gao; streptavidin beads, fluorescein-biotin binding, flow cytometry; inhibition, % at 10 µM; 1,700 tested, under 10 active;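 active means inhibition above 50%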;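 further: median green fluorescence of gated singlet beads compared with DMSO control wells; 0% = DMSO wells and 100% = complete loss of bead fluorescence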
RGS8-Gao single = RGS8-Galphao interaction regulation, single point confirmation; bead-based flow cytometry RGS8-Galphao binding, fluorescence; actives lie on both sides; binding response (% of control), % at 10 µM; 1,700 compounds, 3% hits; shares compounds with RGS16-Gao; AID 1836; in the data active means binding response below about 72% or above about 130%; inactive means in between;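 further: Galphao activated as GDP AlF4 complex before binding bead RGS8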
RGS7-Gao confirm = RGS7-Galphao interaction regulation, single point confirmation | shares compounds with RGS16-Gao | bead-based flow cytometry RGS7-Galphao binding; actives lie on both sides | response (percent of control binding), % at 10 µM | 1,700 compounds, 7.8% hits; in the data active means response below about 75% or above about 130%; inactive means in between;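 further: fluorescent Galphao activated with GDP and aluminum fluoride binding bead-coupled RGS7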
RGS16-Gao conf = confirmation of regulators of human RGS16-Galphao interaction; shares compounds with RGS16-Gao; bead-based flow cytometry, RGS16-Galphao binding; actives lie on both sides; response (% of control binding), % at 10 µM; 1,700 compounds, 4% hits; AID 1838; in the data active means response below about 74% or above about 130%; inactive means in between;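 further: Galphao activated as the GDP aluminium fluoride complex binding bead-coupled RGS16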
RGS4-Gao single = RGS4-Galphao interaction regulation, single point confirmation; shares compounds with RGS16-Gao; RGS4-Galphao binding, multiplexed bead flow cytometry; actives lie on both sides; binding response (% of control), % at 10 µM; 1,700 compounds, 4% hits; in the data active means binding response below about 74% or above about 130%; inactive means in between
RGS19-Gao conf = confirmation of regulators of human RGS19-Galphao interaction; shares compounds with RGS16-Gao; bead-based flow cytometry RGS19-Galphao binding; actives lie on both sides; response (percent of control binding), % at 10 µM; 1,700 compounds, 5% hits; AID 1841; in the data active means response below about 50% or above about 160%; inactive means in between;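 further: 100% = no compound control and 0% = blank background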
* hit, by the source's call; [ ] = remark or other dose. Shown are actives, neighbours in structure and some others; about 1.2% of the full set was active somewhere. Unless noted, how the calls were made is not given here.

O=C(CCC(=O)N(CC(=O)NC1CCCCC1)CC1CCCO1)Nc1nccs1 (stereo not drawn) was read as RGS7-Gao 106, RGS8-Gao reg 100, GSH fluor 12, RGS4-Gao reg 104, RGS16-Gao 125 and Avidin bead fluor 5.
For C=CCN(c1ccccc1OC)S(=O)(=O)c1cccc(C(=O)OCC(=O)c2c[nH]c3ccccc23)c1 the results were RGS7-Gao 99, RGS8-Gao reg 101, GSH fluor 9, RGS4-Gao reg 100, RGS16-Gao 100 and Avidin bead fluor 11.
Screening Cc1cc([N+](=O)[O-])cc2c1NC(=O)C2(O)N1CCOCC1 (stereo not drawn) returned RGS7-Gao 80, RGS8-Gao reg 94, GSH fluor 14, RGS4-Gao reg 74, RGS16-Gao 79 and Avidin bead fluor 9.
Screening CCc1ccc(C2CC(c3ccco3)=NN2S(C)(=O)=O)cc1 (stereo not drawn) returned GSH fluor 18, Avidin counter -1, RGS8-Gao single 99, RGS7-Gao confirm 105, RGS16-Gao conf 98, RGS4-Gao single 100 and RGS19-Gao conf 92.
`CS(=O)(=O)N(CCc1ccccc1)CC(=O)NCc1ccc2c(c1)OCO2` gave RGS7-Gao 13*, RGS8-Gao reg 14*, GSH fluor 42, RGS4-Gao reg 11*, RGS16-Gao 3.7*, Avidin bead fluor 0, Avidin counter 0, RGS8-Gao single 93, RGS7-Gao confirm 88, RGS16-Gao conf 90, RGS4-Gao single 90 and RGS19-Gao conf 90.
For COc1ccccc1NC(=O)CN(c1ccc([N+](=O)[O-])cc1)S(=O)(=O)c1ccccc1 the results were RGS7-Gao 79, RGS8-Gao reg 85, GSH fluor 15, RGS4-Gao reg 113, RGS16-Gao 185*[activator], Avidin bead fluor 6, RGS-Gao 113*, Avidin counter -2, RGS8-Gao single 99, RGS7-Gao confirm 98, RGS16-Gao conf 102, RGS4-Gao single 101 and RGS19-Gao conf 102.
Screening COc1ccc(CCNC(=O)CN(C)S(=O)(=O)c2ccc(Br)s2)cc1OC returned RGS7-Gao 100, RGS8-Gao reg 124, GSH fluor 25, RGS4-Gao reg 103, RGS16-Gao 241*[activator], Avidin bead fluor 6, RGS-Gao 103*, Avidin counter 0, RGS8-Gao single 98, RGS7-Gao confirm 103, RGS16-Gao conf 103, RGS4-Gao single 103 and RGS19-Gao conf 112.
CCOc1cccc2cc(C(C)=O)oc12 was read as RGS7-Gao 10*, RGS8-Gao reg 11*, GSH fluor 14, RGS4-Gao reg 11*, RGS16-Gao 5.6*, Avidin counter 1, RGS8-Gao single 101, RGS7-Gao confirm 102, RGS16-Gao conf 102, RGS4-Gao single 101 and RGS19-Gao conf 113.
O=C(NCc1nnc(SCC(=O)N2CCOCC2)o1)c1ccccc1F was read as RGS7-Gao 102, RGS8-Gao reg 103, GSH fluor 11, RGS4-Gao reg 102, RGS16-Gao 109 and Avidin bead fluor 23.
O=C(Nc1ccc(OC(F)(F)F)cc1)c1ccc(S(=O)(=O)N2CCOCC2)o1 was read as RGS7-Gao inconclusive, RGS8-Gao reg 102, RGS4-Gao reg 107, RGS16-Gao 99 and Avidin bead fluor 4.
Screening Cc1onc(-c2c(Cl)cccc2Cl)c1/C(N)=N/OC(=O)C1CC1 returned RGS7-Gao inconclusive, RGS8-Gao reg 97, RGS4-Gao reg 92, RGS16-Gao 93 and Avidin bead fluor 5.
`Cc1nc2c(=O)oc3ccccc3c2n1-c1ccccc1` gave RGS7-Gao 120, RGS8-Gao reg 141*[activator], GSH fluor 22, RGS4-Gao reg 128, RGS16-Gao 296, Avidin bead fluor 8 and RGS-Gao 128*.
For COc1ccc(CCNC(=O)COC(=O)C23CC4CC(CC(Br)(C4)C2)C3)cc1 the results were RGS7-Gao 87, RGS8-Gao reg 76, GSH fluor 7, RGS4-Gao reg 91, RGS16-Gao 14*, Avidin bead fluor 8, RGS-Gao 91*, Avidin counter 1, RGS8-Gao single 104, RGS7-Gao confirm 104, RGS16-Gao conf 107, RGS4-Gao single 104 and RGS19-Gao conf 102.
`CC1CCN(S(=O)(=O)c2cccc(C(=O)Oc3ccc([N+](=O)[O-])cc3)c2)CC1` gave RGS7-Gao 114, RGS8-Gao reg 83, GSH fluor 11, RGS4-Gao reg 97, RGS16-Gao 24*, Avidin bead fluor 8, RGS-Gao 97*, Avidin counter 2, RGS8-Gao single 98, RGS7-Gao confirm 105, RGS16-Gao conf 100, RGS4-Gao single 102 and RGS19-Gao conf 89.
Screening CNC(=S)N1N=C(c2ccc(Br)cc2)CC1c1ccc(N(C)C)cc1 (stereo not drawn) returned RGS7-Gao inconclusive, RGS8-Gao reg 102, GSH fluor 16, RGS4-Gao reg 104, RGS16-Gao 104 and Avidin bead fluor 9.
For CCOc1ccc(NC(=S)NC(=O)c2c(Br)cnn2C)c([N+](=O)[O-])c1 the results were RGS7-Gao -20*, RGS8-Gao reg -1.6*, GSH fluor 12, RGS4-Gao reg -40*, RGS16-Gao 224, Avidin bead fluor -2, Avidin counter -2, RGS8-Gao single 101, RGS7-Gao confirm 102, RGS16-Gao conf 101, RGS4-Gao single 102 and RGS19-Gao conf 99.
